High-throughput results deposited in PubChem by National Center for Advancing Translational Sciences (NCATS).
HT1080 IDH1KD tx: HT-1080 IDH1 knockdown cell toxicity (counter line) | hit rate 2% among 360,000 | AID 686971 | HT-1080 IDH1 knockdown viability, ATP luminescence, 48 h | Potency, µM (doses to about 46.1 µM), without a hit: top-dose activity, negative = toxicity, usual class: cytotoxic;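 further: potency means the concentration at half of the fitted maximal effect; 0% = DMSO wells and -100% = cell-free medium wells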
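Assay cells: HT-1080 with IDH1 knockdown, 750 per well, RPMI/5% FBS. Exposure: 48 h at 37 °C following 2 h pre-incubation. Read: CellTiter-Glo luminescence; fitted concentration-response, curve class assigned.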
HT1080-NT tox: kills 2HG-producing HT-1080-NT fibrosarcoma cells. Potency, µM (top dose mostly 46.1 µM), without a hit: at the highest dose activity, negative = less viability, hits mostly cytotoxic. AID 686970. hit rate 1.6% among 360,000. HT-1080-NT fibrosarcoma viability, CellTiter-Glo ATP luminescence, 48 h;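 further: NT is the 2HG producing partner of a matched IDH1 knockdown line; potency means the concentration at half of the fitted maximal effect; 0% = DMSO-treated cells and -100% = media-only wells without cells; nearly all actives have a fitted effect of over 55% in size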
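Read-out is CellTiter-Glo luminescence after 10 minutes at room temperature, following 48 hours' compound treatment of HT-1080-NT cells (750 cells/well, RPMI, 5% FBS, 37 degrees C).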
ELG1 DNA repair: blocks ELG1-dependent DNA repair in HEK293T cells; Potency, µM (titrated, usually from 46.1 µM), without a hit: at the top dose activity change, negative = inhibition, usual class: inhibitors; HEK293T ELG1-luciferase reporter, luminescence, 16 h; DNA damage induced by 5-fluorouridine; hit rate 2.3% among 330,000; further: potency means the concentration at half of the fitted maximal effect; nearly all actives have a fitted effect of over 55% in size
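5-Fluorouridine DNA damage + compound/DMSO, 2,000 cells/well, 16 h, 37 °C/5% CO2. ONE-Glo, 30 min RT, luminescence. Readout = decrease in reporter signal.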
TDP1 cell CPT: DT40-hTDP1 cell growth loss with CPT. chicken DT40 Tdp1-/-;hTDP1 cells + 20 nM CPT, ATP luminescence, 48 h. Potency, µM (series often up to 46.2 µM), inactives show at the highest dose activity change, negative = growth inhibition, actives largely listed as inhibitors. hit rate 12% among 420,000. AID 686979; further: potency means the concentration at half of the fitted maximal effect; nearly all actives have a fitted effect of over 55% in size
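Cell growth measured by CellTiter-Glo luminescence after a minimum 48 h, 37 C compound exposure with 20 nM CPT in Tdp1-knockout DT40 cells stably expressing hTDP1, seeded 400/well; qHTS titration format.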
IL1B secr inh: inflammasome signaling inhibition, IL-1 beta readout | THP-1 LPS/ATP IL-1B secretion, AlphaLISA, 16 h; active compounds read low | activity change, % at 57.5 µM | hit rate 4.7% among 360,000; in the data active means activity change below about -50%; inconclusive means mostly about -30% to -49%
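Secreted IL-1B measured by AlphaLISA bead assay after 16 h compound exposure of THP-1 cells; compounds (final up to 57.5 uM) added 1 h before LPS (250 ng/mL) and ATP (1.25 mM) stimulation; lower signal means less secretion.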
DT40 TDP1 no CPT: qHTS for Inhibitors of human tyrosyl-DNA phosphodiesterase 1 (TDP1): qHTS in cells in absence of CPT; DT40 Tdp1-/- hTDP1 cells, no CPT, ATP luminescence, 48 h; Potency, µM (highest dose often 46.2 µM), without a hit: at the top dose activity change, negative = growth inhibition, hits mostly inhibitors; hit rate 15% among 420,000; further: potency means the concentration at half of the fitted maximal effect; nearly all actives have a fitted effect of over 55% in size
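Chicken DT40 Tdp1-/- cells complemented with human TDP1, screened without camptothecin (DMSO vehicle only), 400 cells/well. Compounds pin-transferred, cells incubated at 37 °C for at least 48 hr. Growth read as ATP-dependent luminescence (CellTiter-Glo, 30 min at RT).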
* hit, by the source's call; ? = inconclusive; / = no result shown; ! = not confirmed by another sample; [ ] = remark or other dose. A selection: hits, their analogues and other compounds. The true share with any hit is near 19%. Unless noted, the call rests on the fitted dose curve; in most records, active means well fitted curve in the direction sought with a large enough effect; inconclusive means small, poorly fitted or top-dose-only effect, or another doubt; inactive means no such curve, though single readings can be large; an effect the other way counts as inactive or inconclusive. Unless noted, on the % scale 0 is the no-effect control and ±100 the full control effect.

SMILES	HT1080 IDH1KD tx	HT1080-NT tox	ELG1 DNA repair	TDP1 cell CPT	IL1B secr inh	DT40 TDP1 no CPT
CNS(=O)(=O)Cc1ccc2[nH]cc(CCN(C)C)c2c1	-28.8%	-20.4%	5.3%	5.8µM*!	?	4.61µM*!
COc1cc(S(=O)(=O)Nc2ccccc2C(=O)N2CCCCC2)ccc1NC(C)=O	0.0%	12.0%	3.9%	-1.1%	-12.2	-6.1%
CNC(=O)CN1C(=O)COc2ccc(S(=O)(=O)N3CCCCCC3)cc21	17.4%	10.6%	1.3%	1.4%	16.6	24.4%
CCN1C(=NCCc2ccc([N+](=O)[O-])cc2)N[C@@H](c2ccccc2)[C@H](C(=O)OC)[C@H]1C	0.4%	-10.3%	?	?	-23.3	14.6µM*
COc1ccc(-n2c(=O)c3sc4ccccc4c3n(CC(=O)Nc3ccccc3F)c2=O)cc1	/	/	/	-5.0%	/	-2.4%
COc1c(C)cc(C(=O)C2CCCN(C(=O)CCCn3cncn3)C2)cc1C (stereo unspecified)	-2.4%	0.0%	-15.1%	-11.7%	38.9	-4.3%
Cc1nc2c(F)c(F)c(C(F)(F)F)c(F)c2[nH]1	?	-25.6%	10.3%	?	99.5	20.6µM*
Cc1cc(-c2ccc(S(=O)(=O)Nc3ccccc3F)s2)on1	/	/	/	-18.0%	/	?
COc1cc2c(cc1OC)C(c1ccc(Br)cc1)NCC2 (stereo unspecified)	-8.1%	-1.9%	/	?	-52.0*	?
O=C(NC1CCCCC1)C(c1ccc2ncccc2c1)N(Cc1ccccc1)C(=O)c1ccc2c(c1)OCCO2 (stereo unspecified)	-1.5%[9.24 µM]	?	?	13µM*	-55.4*	?
O=C1CCC(=O)N1CC(=O)N1c2ccccc2Sc2ccccc21	-1.1%	5.8%	-0.2%	-1.4%	-3.5	-10.7%
CCOc1ccc(CCNC(=O)c2ccc3c(c2)N(Cc2ccc(F)cc2)CCS3)cc1	/	/	/	?	/	14.6µM*
CCN1C(=NCCc2ccc(Br)cc2)N[C@@H](c2ccccc2)[C@H](C(=O)OC)[C@H]1C	-28.5%	-22.3%	?	23.1µM*	0.0	18.4µM*
COc1ccccc1N1CCN(S(=O)(=O)c2c(C)sc3ncn(CC(=O)NCCN(C)C)c(=O)c23)CC1	11.4%	1.7%	5.3%	14.6%	21.8	-12.2%
O=C(/C=C/c1cccs1)c1ccc(NC(=O)c2ccccc2F)cc1	11.9%	-3.8%	?	-23.2%	11.0	11.6µM*
CCn1nc(C)c(/C=N/NC(=S)Nc2ccc(Cl)cc2Cl)c1C	?	-23.0%	?	8.2µM*	14.2	6.51µM*
O=[N+]([O-])c1ccc(N/N=C\c2cccn2-c2ccccc2)nc1	?	?	0.8%	11.6µM*	92.8	?
CCC(=O)Nc1c2c(nn1-c1ccc(OC)cc1)CSC2	9.0%	5.3%	4.6%	9.6%	23.7	10.0%
COCCN1CC(C(=O)N2CCC(Oc3ccccc3OC)CC2)CCC1=O (stereo unspecified)	-3.6%	0.3%	4.2%	9.8%	6.9	-9.6%
O=S1(=O)Nc2c(ccc3cccnc23)-c2ccccc21	0.316µM*	0.562µM*	?	1.16µM*	-99.8*	1.46µM*
COc1cc(C)c(C(=O)Oc2cc(C)c(C(=O)O)c(O)c2C)c(O)c1C	3.9%	-1.5%	/	?	25.8	?
Cc1ccc(S(=O)(=O)N2CCOCC2)cc1C(=O)N1CCN(Cc2ccccc2)CC1	22.4%	11.3%	-4.3%	-12.5%	-13.4	-8.6%
C[C@@H]1CN([C@H](C)CO)C(=O)Cc2cc(NC(=O)Cn3cnnn3)ccc2O[C@@H]1CN(C)Cc1ccc(Cl)c(Cl)c1	-16.0%	-2.3%	-4.7%	18.4µM*	-59.2*	?
CN1CCN(CCCNCc2cn(CCC#N)c3ccccc23)CC1	-0.4%	-7.5%	-10.6%	0.1%	0.9	-14.4%
CCOC(=O)c1c(C)oc2nc(C)nc(N3CCN(c4ccc(C)cc4C)CC3)c12	/	/	/	-7.7%	/	?
SMILES	HT1080 IDH1KD tx	HT1080-NT tox	ELG1 DNA repair	TDP1 cell CPT	IL1B secr inh	DT40 TDP1 no CPT
CC(C)Cn1c(O)c(N=NC(=O)c2cccc(S(=O)(=O)N3CCCCC3)c2)c2ccccc21	-1.5%	3.3%	?	16.4µM*	?	13µM*
CC(CSc1nc2ccccc2s1)Cn1c(N2CCCC2)nc2c1c(=O)[nH]c(=O)n2C (stereo unspecified)	?	-21.7%	14.6µM*	?	-18.8	16.4µM*
Cc1cccc(C(=O)Oc2c(Sc3ccccc3)c(C)nn2C(C)(C)C)c1	/	/	/	?	/	23.1µM*
NC(=O)c1ccccc1N=Cc1cccnc1	-0.4%	-6.2%	/	?	17.2	-18.5%
CCc1ccc(CN(Cc2ccco2)c2cnc(S(C)(=O)=O)nc2C(=O)Nc2c(C)cccc2C)cc1	/	/	/	16.4µM*	/	18.4µM*
COC(=O)c1ccc(CSc2nnc(NC(=O)C3CC(=O)N(c4ccc5c(c4)OCCO5)C3)s2)cc1 (stereo unspecified)	-1.0%	5.3%	?	23.1µM*	-14.2	20.6µM*
CCOC(=O)N1CCc2c(sc3c2c(=O)n(-c2ccc(Cl)cc2)c(=O)n3CC(=O)c2ccc(F)cc2)C1	/	/	/	?	/	20.6µM*
